In the library only some 11% were active in any assay of this set; here they are far more common.
PNC assembly inh: blocks assembly of the perinucleolar compartment. 140,000 compounds, 3.1% hits. PC3M PTB-GFP, PNC prevalence imaging, 16 h; active compounds read low. activity change (PNC), negative = inhibition, % at 10 µM. AID 2417;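 active means readout at or below -70, meaning at least 70% loss of cells showing the perinucleolar compartment, a nuclear body marking cancer cells; inconclusive means readout between -30 and a set limit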;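 further: plate controls were DMSO wells for no effect and camptothecin positive control wells for full effect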
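Read-out is percentage of cells bearing a perinucleolar compartment, from automated 20x imaging of fixed, Hoechst-stained PC3M PTB-GFP cells. Cells were seeded 4 h, then exposed 16 h to compound (23 nl of library stock) in duplicate plates.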
IMPase cell inh: cell-permeable inhibitors of inositol monophosphatase (IMPase). inhibition (IP1 accumulation), % at 46.1 µM. 120,000 tested, under 10 active. P97697. AID 901. CHO-M1 cells, IP1 accumulation, HTRF TR-FRET ratio; active means well fitted curve in the direction sought with a large enough effect in the signal ratio, not every such curve was filed as active; inconclusive means small, poorly fitted or top-dose-only effect, or a change in a side signal; inactive means no such curve, though single readings can be large or run the other way; the % refers to the signal ratio;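 further: cells stimulated with carbachol in lithium chloride buffer; plate controls were DMSO basal wells for no effect and reference inhibitor wells for full effect; higher means more IMPase inhibition seen as more IP1 and lower FRET ratio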
Target sequence (P97697 whole entry, looked up): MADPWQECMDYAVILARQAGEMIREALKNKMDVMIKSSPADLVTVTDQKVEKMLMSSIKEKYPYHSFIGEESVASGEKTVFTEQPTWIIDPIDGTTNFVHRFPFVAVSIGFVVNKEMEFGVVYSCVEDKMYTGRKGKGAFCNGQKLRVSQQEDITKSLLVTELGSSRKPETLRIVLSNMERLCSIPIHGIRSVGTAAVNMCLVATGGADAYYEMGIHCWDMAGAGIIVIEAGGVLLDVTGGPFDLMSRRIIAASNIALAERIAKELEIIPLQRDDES
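Measured: the HTRF emission ratio (665/620 nm) plus the 620 nm donor channel, each fitted to the Hill equation to give AC50. Cells were CHO-M1 given compounds up to 46 uM and a 30 min carbachol stimulation at 37C.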
HPGD inh: HPGD (human) dehydrogenase inhibition; AID 894; purified HPGD, NADH fluorescence kinetic, PGE2 substrate; Potency, µM, without a hit: top-dose activity change, negative = inhibition, hits mostly inhibitors; 150,000 compounds, 4.3% hits; P15428; active means well fitted inhibition curve with a large enough effect, not every such curve was filed as active; inconclusive means small, poorly fitted or top-dose-only effect, or another doubt; inactive means no such curve, though single readings can be large or run the other way; further: potency means the concentration at half of the fitted maximal effect
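NADH formation kinetics: reaction with 30 uM PGE2 and 1 mM NAD+ (final), 20 nM enzyme, Tris-HCl pH 8 with Tween 20, after 15 min compound preincubation at room temperature. Fluorescence change, last versus first of five reads.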
ALDH1A1 inh: ALDH1A1 (human) enzyme inhibition | 220,000 compounds, 7.3% hits | Purified ALDH1A1, NADH fluorescence, propionaldehyde substrate | Potency, µM (top dose mostly 75.3 µM), for inactives: at the highest dose activity, negative = inhibition, most hits filed as inhibitors; active means well fitted inhibition curve with a large enough effect, not every such curve was filed as active; inconclusive means small, poorly fitted or top-dose-only effect, or another doubt; inactive means no such curve, though single readings can be large or run the other way;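 further: potency means the concentration at half of the fitted maximal effect; plate controls were no enzyme wells and a reference inhibitor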
IMPase Li cell: IMPase inhibition in cells with lithium potentiation | AID 1457 | 210,000 compounds, 0.35% hits | Potency, µM (titrated, usually from 59.4 µM), for the others: top-dose activity, negative = IMPase inhibition, usual class: inhibitors | CHO-M1 cells, IP1 TR-FRET (IP-One), carbachol + lithium;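 further: IP1 builds up when IMPase is blocked and the TR-FRET signal falls; potency means the concentration at half of the fitted maximal effect; plate controls were basal vehicle for no effect and high inhibitor control for full effect; nearly all actives have a fitted effect of over 50% in size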
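Test compounds were applied to CHO-M1 cells previously cultured for 16–30 h at 2000 per well. A small lithium amount accompanied them; after 30 min at 37C, IP1 was quantified by TR-FRET.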
NPSR antag: blocks cAMP signaling of the human neuropeptide S receptor. Potency, µM (highest dose often 38.3 µM), for the others: at the highest dose activity change, negative = inhibition, actives largely listed as inhibitors. AID 1461. 220,000 compounds, 1% hits. Q6W5P4. CHO-NPSR cells, cAMP TR-FRET, antagonist mode; further: potency means the concentration at half of the fitted maximal effect; nearly all actives have a fitted effect of over 50% in size
Target sequence (Q6W5P4 whole entry, looked up): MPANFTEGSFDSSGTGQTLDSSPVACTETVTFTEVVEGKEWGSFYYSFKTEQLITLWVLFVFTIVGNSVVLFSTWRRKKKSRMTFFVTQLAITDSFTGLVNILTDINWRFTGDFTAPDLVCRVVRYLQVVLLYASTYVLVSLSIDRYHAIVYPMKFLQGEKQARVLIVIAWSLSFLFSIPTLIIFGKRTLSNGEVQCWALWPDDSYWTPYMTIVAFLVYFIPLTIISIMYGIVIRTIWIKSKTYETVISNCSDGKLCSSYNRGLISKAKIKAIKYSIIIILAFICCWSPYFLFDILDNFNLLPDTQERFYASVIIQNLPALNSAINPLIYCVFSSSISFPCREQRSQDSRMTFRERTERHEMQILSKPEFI
The depositor's hits bear a star; ? = inconclusive; / = no result shown; [ ] = dose if it differs, or a comment. Unless noted, the call rests on the fitted dose curve; in most records, active means well fitted curve in the direction sought with a large enough effect; inconclusive means small, poorly fitted or top-dose-only effect, or another doubt; inactive means no such curve, though single readings can be large; an effect the other way counts as inactive or inconclusive. Unless noted, on the % scale 0 is the no-effect control and ±100 the full control effect.

SMILES | PNC assembly inh | IMPase cell inh | HPGD inh | ALDH1A1 inh | IMPase Li cell | NPSR antag
COc1ccc(/C=N/n2cc(-c3ccccc3)nc2N)cc1 | ? | 3 | -29% | ? | 16% | -14%[46.1 µM]
CCC1CCCCN1CC(=O)Nc1cc(C)nn1-c1nc(C)cc(C)n1 (stereo not drawn) | ? | -3 | -13% | 14µM* | -10%[38.3 µM] | ?
COc1cccc(CNC(=O)C2CCN(C(=O)N(C)C)CC2)c1 | ? | -5 | -1% | 1% | -1% | -2%[46.1 µM]
COc1ccccc1NC(=O)C1=C(C)Nc2nnnn2C1c1ccccn1 (stereo not drawn) | -25 | 3 | -3% | 13µM* | 25%[38.3 µM] | -12%[46.1 µM]
Cc1cc([N+](=O)[O-])cnc1N1CCOCC1 | -114* | / | -3% | -3% | -4% | 5%
Cc1sccc1/C=N/NC(=O)c1cccc2ccccc12 | -104* | / | -7% | 5% | -5% | -6%
CC(C)NC(=O)Cn1cnc2c1c(=O)n(C)c(=O)n2C | 34 | 2 | -8% | -2% | 8%[38.3 µM] | -11%[46.1 µM]
Cn1c(-c2ccc3c(c2)OCO3)cnc1NCc1ccccc1Cl | / | / | / | ? | 25% | -42%
O=c1c2ccccc2c(C=Nc2ccc(S(=O)(=O)N3CCCCC3)cc2)c(O)n1-c1ccc(Cl)cn1 | 11 | 16 | -15% | 6% | -6% | 1%
Cc1nc(SCC(=O)c2ccc(Cl)s2)c2oc3ccccc3c2n1 | -25 | -7 | 2.2µM* | ? | ? | ?
Cn1cccc1CC(=O)NNC(=S)Nc1ccc(Cl)cc1 | 31 | / | -29% | ? | 5% | 3%
Cc1ccc(N=C2SC(C(=O)NCCc3ccccc3)CC(=O)N2C)cc1C (stereo not drawn) | / | / | / | 10µM* | 25% | -20%
COc1ccc(NC(=O)C2=Cc3cccc(OC)c3OC2)cc1 | / | / | / | -11% | -1% | -12%
CC(=O)c1c(OC(=O)c2ccccc2Br)ccc2c(C)cc(=O)oc12 | 9 | / | -8% | -1% | 12% | -22%
CC(C)OC(=O)CN1CCN(S(=O)(=O)c2cc(Cl)ccc2Cl)CC1 | ? | -3 | -13% | ? | 22%[38.3 µM] | -26%[46.1 µM]
O=C(CC(c1ccccc1)c1ccccc1)NCCO | -1 | 1 | -10% | 2% | 23%[38.3 µM] | -8%[46.1 µM]
Cc1cc2c(c(=O)o1)C(C1C=CCCC1)C(C#N)=C(N)O2 (stereo not drawn) | 13 | -3 | 28µM* | 7.9µM* | -14%[38.3 µM] | 28%[46.1 µM]
Cc1cc2c(=O)n(Cc3ccco3)c(SCC(=O)NCc3ccco3)nc2s1 | -2 | -5 | -18% | 7.9µM* | 20%[38.3 µM] | -23%[46.1 µM]
Cc1nn(Cc2c(F)c(F)c(F)c(F)c2F)c(C)c1NC(=O)c1cccc(COc2ccc(Cl)cc2)c1 | -28 | 21 | -6% | 6% | 14%[38.3 µM] | -29%[46.1 µM]
CCN1C(=O)C(O)(C2COC(C)(C)CC2=O)c2cc(Br)ccc21 (stereo not drawn) | ? | 11 | -13% | 8.9µM* | 21%[38.3 µM] | 12%[46.1 µM]
Cc1cc(O)c2c(c1O)C(=O)c1c(O)cc(C)c(O)c1C2=O | / | / | -14% | -8% | 8% | /
CN(C)C(=O)c1cn(-c2ccc(Cl)cc2)c(=O)c2ccccc12 | / | / | / | 3% | 3% | 1%
CCc1nc(N)c(C#N)c(-c2ccncc2)c1C | 1 | ? | -27% | 3% | -15%[38.3 µM] | 7%[46.1 µM]
O=C(COc1ccc(C(=S)N2CCOCC2)cc1Cl)Nc1ccccc1Cl | / | / | / | 18µM* | -2% | -4%
COC(=O)C1=C(C)Nc2[nH]c(=S)[nH]c(=O)c2C1c1ccc(O)cc1 (stereo not drawn) | / | / | / | 24µM* | / | -10%
SMILES | PNC assembly inh | IMPase cell inh | HPGD inh | ALDH1A1 inh | IMPase Li cell | NPSR antag
CC(C)CC1C(C#N)=C(N)OC2=C1C(=O)CC(c1ccccc1)C2 (stereo not drawn) | / | / | / | ? | 11% | -40%
Cc1cc(-c2ccccc2)nc(N(C)NC(=O)C2CC2)c1S(C)(=O)=O | / | / | / | 5% | 6% | 27%
CCCCC(NC(=O)c1ccccc1)C(=O)OCC(=O)N1c2ccccc2Sc2ccccc21 (stereo not drawn) | 52 | -1 | -16% | 40µM* | 3%[38.3 µM] | ?
O=C(Nc1ccc(S(=O)(=O)Nc2nccs2)cc1)c1cccc(N2C(=O)c3ccccc3C2=O)c1 | / | / | / | 7.1µM* | 3% | -4%
CC(C)(C)NC(=O)CSc1nnc(NC(=O)c2ccccc2Cl)s1 | / | / | / | -5% | 0% | -6%
COCCCn1c(SCC(=O)NC2CCCC2)nnc1-c1ccco1 | -107* | -8 | -14% | 13µM* | 2%[38.3 µM] | -6%[46.1 µM]
O=[N+]([O-])c1ccccc1CN1CCN(Cc2ccccn2)CC1 | / | / | / | ? | 5% | 14%
Cc1ccc(N2C(=O)CC(Sc3nc4ccccc4o3)C2=O)cc1Cl (stereo not drawn) | 39 | -4 | ? | 1.4µM* | 19%[38.3 µM] | -20%[46.1 µM]
CC(C)(C)N1CC(c2nc3ccccc3n2CCOc2ccccc2)CC1=O (stereo not drawn) | 20 | 8 | -7% | 3.2µM* | -11%[38.3 µM] | -5%[46.1 µM]
O=C(O)Cc1ccc(C(=O)c2cccs2)s1 | 6 | -4 | 13µM* | 10µM* | -9%[38.3 µM] | -34%[46.1 µM]
O=C1CN(C(=O)COC(=O)Cc2ccsc2)c2ccccc2N1 | 1 | ? | -8% | -7% | 24%[38.3 µM] | -4%[46.1 µM]
O=S(=O)(N/N=C1/CCCc2ccccc21)c1ccc(Br)cc1 | 52 | 10 | -10% | 14µM* | 3% | -17%[46.1 µM]
O=C(C1CCN(S(=O)(=O)c2cccnc2)CC1)N1CCCCC1 | 4 | -4 | 20µM* | 7% | 16%[38.3 µM] | -5%[46.1 µM]
CC(=O)NC(Cc1ccccc1C)C(=O)NC1CCN(C(=O)c2cccc(C)c2)CC1 (stereo not drawn) | / | / | / | 20µM* | -1% | -1%
Cc1nc(C/C(=N\Nc2ccccc2)c2ccc(O)cc2O)cs1 | / | / | / | 3.2µM* | 6% | -29%
CCOC(=O)N1CCN(C(=O)CSc2nnc(C3COc4ccccc4O3)o2)CC1 (stereo not drawn) | 16 | 12 | -16% | 32µM* | -26%[38.3 µM] | -17%[46.1 µM]
COCCNC(=O)Cn1cc(S(=O)(=O)N2CCN(c3ccccc3F)CC2)c2ccccc2c1=O | / | / | / | ? | 2% | 4%
Cc1nnc(SCC(=O)Nc2ccc3c(c2)OCO3)[nH]c1=O | / | / | / | 0% | -4% | 20%

Source: PubChem (National Center for Advancing Translational Sciences (NCATS))
